The campaign covered roughly 48,000 compounds. About 450 (0.94%) were called active. Where a call stands in place of a potency, no number is given. Another 19% or so got no clear call; they are omitted. The sample holds actives, similar compounds and a random draw of the others, so the mix is not that of the screen. A number with no mark means an inactive call. The call rests on the fitted dose curve; in most records, active means well fitted inhibition curve with a large enough effect; inconclusive means small, poorly fitted or top-dose-only effect; inactive means no such curve, though single readings can be large or run the other way.
Experiment: Primary qHTS for Identification of Small Molecule Inhibitors of Huntingtin Promoter Activity; further: nearly all actives have a fitted effect of over 50% in size
Conditions: HEK293 HTT promoter firefly luciferase reporter (activity 0% = vehicle and -100% = no light), 24 h; series mostly up to 57.5 µM
Source text: Assay Provider: Russell L. Margolis M.D.
Department Neurology, Johns Hopkins University School of Medicine, Baltimore, MD
Huntington's Disease (HD) is a neurodegenerative disorder caused by a CAG repeat expansion in exon 1 of huntingtin (HTT). While there are currently no disease-modifying treatments for HD, recent efforts have focused on development of nucleotide-based therapeutics to lower HTT expression. As an alternative to siRNA or oligonucleotide methods, we hypothesized that suppression of HTT expression might be accomplished by small molecules that either (1) directly decrease HTT expression by suppressing HTT promoter activity or (2) indirectly decrease HTT expression by increasing the promoter activity of HTT-AS, the gene antisense to HTT that appears to inhibit expression of HTT.
We developed and employed a high throughput screen for modifiers of HTT and HTT-AS promoter activity using luminescent reporter HEK293 cells; of the 52,041 compounds tested, we identified 898 replicable hits. We used a rigorous stepwise approach to assess compound toxicity and the capacity of the compounds to specifically lower huntingtin protein in 5 different cell lines, including HEK293 cells, HD lymphoblastoid cells, mouse primary neurons, HD iPSCs differentiated into cortical-like neurons, and HD hESCs. We found no compounds which were able to lower huntingtin without lowering cell viability in all assays, though the potential efficacy of a few compounds at non-toxic doses could not be excluded.
SEQUENCE No. (1, 2, 3, etc.); […] (e.g., Cells, Incubation, Reagent, etc.); VALUE and DESCRIPTION.
1; Reagent; 4 uL; 2,500 Hek293 luciferase reporter cells per wells
3; Compound; 23 nL; Control inhibitor / compound library
5; Reagent; 2.5 uL; Firefly Luc reagent; Dual-Glo Luciferase Reporter Assay System (Promega)
6; Time; 10 min; room temperature incubation
7; Detection; Luminescence; FLuc
NOTES (numbers refer to sequence above)
1; High-throughput screening, measuring luminescence from a Hek293 luciferase reporter, was performed in 1,536 well white-walled tissue-culture treated plates. 2,500 cells were plated in 4 µL of Opti-MEM per well using a Multidrop Combi Reagent Dispenser (ThermoFisher).
2; Assay plates were cultured for 24 hours.
3; Control inhibitor (PTC124; final concentration of 50 uM) and compound library (at final concentrations of 460 nM - 57.5 uM) were added to the assay plate using the Kalypsis Pintool Robotic System equipped with 1536 pinheads.
4; Cells were then incubated for 24 hours at 37 degrees C prior to luminescence measurements.
5; In all cases, luminescence was measured using the Dual-Glo Luciferase Reporter Assay System (Promega) following the manufacturer's instructions.
6; Room temperature incubation.
7; Luminescence signal was obtained using the PerkinElmer ViewLux plate reader. Results were normalized to vehicle control (0% activity) and zero RLU (-100% activity).
Potency means the concentration at half of the fitted maximal effect.

SMILES | Potency | activity change, negative = inhibition
CCn1cc(C(=O)NCCc2ccccc2)c(=O)c2cc(S(=O)(=O)N3CCCCCC3)ccc21 | inactive | –
CCOc1ccc(NC(=O)C(CC(C)C)N2Cc3ccccc3C2=O)cc1 (configuration not stated) | inactive | –
CN(C(=O)CN1C(=O)CCSc2ccc(S(=O)(=O)N3CCCC3)cc21)c1ccccc1 | inactive | –
O=C(Cn1c(-c2cccs2)cc2ccccc21)NCCc1ccc(Cl)cc1 | inactive | –
Cc1cccc(N2CCN(C(=O)c3oc(=O)c4ccccc4c3-c3ccccc3)CC2)c1C | inactive | –
Cc1c(NC(=O)Nc2ccc(F)c(Cl)c2)c(=O)n(-c2ccccc2)n1C | inactive | –
Cc1ccc(Cl)cc1N1CCN(C(=O)CN2C(=O)COc3ccc(S(=O)(=O)N4CCOCC4)cc32)CC1 | inactive | –
Cc1cc(C)cc(NC(=O)CSc2oc(-c3ccccc3)nc2S(=O)(=O)c2ccc(Cl)cc2)c1 | inactive | –
O=C1NC(=O)C(=Cc2cccc(C(F)(F)F)c2)S1 | inactive | –
CCOC(=O)c1oc2ccc(S(=O)(=O)n3nc(-c4ccccc4OC)cc3N)cc2c1C | 12.6 µM (active) | –
COC(=O)CSc1ccc2nnc(CCNS(=O)(=O)c3ccc(C)cc3)n2n1 | inactive | –
Cc1ccc2c(=O)c(C(=O)c3ccc(Cl)cc3)cn(CC(=O)NC3CCCCC3)c2n1 | inactive | –
Cc1cc(NC(=O)CSc2ncc(C(=O)Nc3ccc(Cl)cc3)c(=O)n2C)no1 | inactive | –
COc1ccc(Cn2ccn(Cc3cccc(OC)c3)c(=O)c2=O)cc1 | inactive | –
COC(=O)c1ccc(OC)c(Cn2c(=O)n(Cc3ccccc3)c(=O)c3c2c2cc(OC)ccc2n3C)c1 | inactive | –
CCS(=O)(=O)N1CCc2cc(C(=O)NCc3ccc(C)cc3)ccc21 | inactive | –
CCc1ccc(NC(=O)N2CCN(C(=O)c3nsc4ccccc34)CC2)cc1 | inactive | –
CCc1nn(CC(=O)N2CCN(c3cccc(C(F)(F)F)c3)CC2)c(=O)c2cc3occc3n12 | inactive | –
O=C(/C=C/c1ccccc1)N1CCN(Cc2cc(=O)n3nc(-c4ccccc4F)sc3n2)CC1 | inactive | –
Cc1ccc(Cl)cc1N(C)C(=O)Cn1nc(Cc2cccnc2)c2ccccc2c1=O | inactive | –
CCc1nn(CC(=O)NCC(C)c2ccccc2)c(=O)c2cc3occc3n12 (configuration not stated) | inactive | –
Cc1cc(-c2ccc(C)c(S(=O)(=O)N3c4ccccc4CC3C)c2)on1 (configuration not stated) | 14.1 µM (active) | –
CCCCC(=O)OC1=CN(Cc2ccccc2)S(=O)(=O)c2ccccc21 | inactive | –

SMILES | Potency | activity change, negative = inhibition
CC(=O)N1CCCc2cc(S(=O)(=O)N3CCCC(C(=O)N4CCN(c5cccc(Cl)c5)CC4)C3)ccc21 (configuration not stated) | 7.08 µM (active) | –
CC1CN(C(=O)N2CCC(C(=O)NCc3cccs3)CC2)c2ccccc2O1 (configuration not stated) | inactive | –
CC(C)NC(=O)C1CCC(Cn2c(=O)c3sccc3n(Cc3ccc(F)cc3)c2=O)CC1 (configuration not stated) | inactive | –
CCc1ccc2oc(-c3ccc(C)c(NC(=O)/C=C/c4ccco4)c3)nc2c1 | inactive | –
COc1ccc(Br)cc1C1CC(=O)Nc2c1c(C)nn2-c1nc(C)cc(C)n1 (configuration not stated) | inactive | –
CCOc1ccc2nc(N3CCCC(C(=O)Nc4cc(C)ccc4C)C3)sc2c1 (configuration not stated) | inactive | –
Cc1ccc(NC(=O)c2oc3ccc(S(=O)(=O)N4CCCCC4)cc3c2C)cc1Cl | inactive | –
Cn1c(=O)n(Cc2c(F)cccc2Cl)c(=O)c2c1nc1n2CCN1c1ccc(F)cc1 | inactive | –
COc1c(Cl)cc(Cl)cc1C(=O)Nc1cccc2cccnc12 | inactive | –
CC(=O)c1cccc(Nc2ccc3cc(S(=O)(=O)N4CCC(C)CC4)ccc3n2)c1 | inactive | –
CCOC(=O)c1cccc(NS(=O)(=O)c2cc(-c3cnc(C)o3)ccc2OC)c1 | inactive | –
Cc1ccc(-c2noc(CSc3nnc(-c4ccc(Cl)cc4)n3C)n2)cc1 | inactive | –
Cc1ccc(NC(=O)CSc2nc3c([nH]c4ccccc43)c(=O)n2-c2ccccc2)c(C)c1 | inactive | –
Cc1c(C(=O)Nc2cccc(Cl)c2)oc2ccc(S(=O)(=O)N3CCOCC3)cc12 | inactive | –
COc1cc(C(=O)NCC(c2ccc(Cl)cc2)N2CCOCC2)cc(OC)c1OC (configuration not stated) | inactive | –
Cc1cccc(N2CCN(C(=O)COCc3cc(-c4ccc5c(c4)OCO5)on3)CC2)c1C | inactive | –
CSc1nc(-c2ccc(F)cc2)nc2c1Cc1c(CO)cnc(C)c1O2 | inactive | –
COc1ccc(NC(=O)c2ccco2)cc1NC(=O)c1ccc(C#N)cc1F | inactive | –
CCOc1cccc2sc(N3CCN(C(=O)C4CC4)CC3)nc12 | inactive | –
Cc1cccc(N2CCN(C(=O)c3ccc(Nc4nc5ccccc5n5nnnc45)cc3)CC2)c1C | inactive | –
COc1ccc(-c2noc(CSc3nc(C)cc(=O)[nH]3)n2)cc1OC | inactive | –
CCc1ccccc1NC(=O)c1ccc2nc(CCc3ccccc3)oc2c1 | inactive | –
CCOc1ccc2nc(N3CCC(C(=O)Nc4cc(C)ccc4C)CC3)sc2c1 | inactive | –

SMILES | Potency | activity change, negative = inhibition
COc1ccc2c(c1)C=C(C(=O)NCc1cc(Br)ccc1OC)CO2 | inactive | –
O=C(Nc1ccc2nc(SCC(=O)N3CCc4ccccc43)sc2c1)c1ccccc1F | inactive | –
CCOc1ccc(C2CC(=O)c3c([nH]c(C(=O)OCc4ccccc4)c3C)C2)cc1 (configuration not stated) | inactive | –
O=S(=O)(c1ccccc1)c1nc(-c2ccc(Cl)cc2Cl)oc1N1CCCCC1 | inactive | –
COc1ccc(CCNC(=O)c2ccc3c(c2)sc2nc(-c4ccc(C)cc4)cn23)cc1OC | inactive | –
CCCCCn1c(=O)[nH]c2cc(C(=O)Nc3cc(C)cc(C)c3)ccc2c1=O | inactive | –
CCCN(CCC)CCNC(=O)Cn1cnc2sc(C)c(S(=O)(=O)N3CCC(C)CC3)c2c1=O | inactive | –
Cc1ccc(NC(=O)C2CCN(S(=O)(=O)c3cc(-c4noc(C)n4)ccc3C)CC2)c(C)c1 | 11.2 µM (active) | –
Cc1ccc(C)n1-c1nnc(N2CCC(C(=O)NCc3ccc(F)cc3)CC2)s1 | inactive | –
CCOc1ccccc1N(CC)C(=O)Nc1cn(C)c(=O)c2ccccc12 | inactive | –
COc1cc(NS(=O)(=O)c2cccs2)cc(OC)c1 | inactive | –
CCOC(=O)c1c(C)oc2nc(C)nc(Nc3ccc(CC)cc3)c12 | inactive | –
CC(=O)N1CCCc2cc(S(=O)(=O)N3CCC(C(=O)NC4CCCCC4)CC3)ccc21 | inactive | –
COc1ccc(-c2cccc(NS(=O)(=O)c3cc(C)c(OC)c(C)c3C)c2)nn1 | 11.2 µM (active) | –
COc1ccc(-c2noc(CSc3nc4ccc(C)cc4[nH]3)n2)cc1 | 28.2 µM (active) | –
Cc1cccc(CSc2nc3ccncc3n2Cc2ccc(C(=O)O)cc2)c1 | inactive | –
C[C@@H](NC(=O)c1ncnc(N)c1Cl)c1ncc(C(=O)Nc2cc(C(F)(F)F)c(Cl)cn2)s1 | inactive | –
Cc1c(C(=O)N(C)C)sc2c1c(=O)n(-c1ccc(F)cc1)c(=O)n2CC(=O)N(C)c1ccccc1 | inactive | –
COC(=O)c1sccc1S(=O)(=O)N(CC(=O)Nc1ccc(C)c(F)c1)c1ccc(C)c(C)c1 | inactive | –
O=C(Nc1cccc(-c2nc3ccccc3o2)c1)c1cccc(Br)c1 | inactive | –
Cc1cccc(C(=O)NCCc2nc3ccccc3n2Cc2ccccc2Cl)c1 | inactive | –
Cc1ccc2nc(CNC(=O)c3ccccc3)[nH]c2c1 | inactive | –
CCOc1ccc(NC(=O)C2CCN(S(=O)(=O)c3cc(-c4noc(C)n4)ccc3C)CC2)cc1 | inactive | –

SMILES | Potency | activity change, negative = inhibition
CCN1CCN(CCCNC(=O)c2cnn(-c3ccc(C)cc3C)c2C2CCN(C(=O)OC(C)(C)C)CC2)CC1 | inactive | –
Cc1cc(O)c(C(c2ccccc2)N2CCN(c3ccccc3F)CC2)c(=O)n1Cc1ccco1 (configuration not stated) | inactive | –
Cc1oc2ncnc(N3CCOCC3)c2c1C(=O)NCCc1ccccc1 | inactive | –
CCCCN(CC)CCCNC(=O)c1nn(C)c2c1CS(=O)(=O)c1ccccc1-2 | inactive | –
CCc1ccc(CN(Cc2ccco2)C(=O)COc2ccc(Cl)c(C)c2)cc1 | inactive | –
CCOC(=O)N1CCc2c(sc(NCc3cccc(F)c3)c2C(=O)Nc2ccccc2OCC)C1 | inactive | –
O=C(c1ccc2c(c1)N(Cc1ccccc1)C(=O)c1ccccc1S2(=O)=O)N1CCCC1 | inactive | –
Cc1ccccc1-c1nc(CS(=O)(=O)CC(=O)NC(C)c2ccccc2)c(C)o1 (configuration not stated) | inactive | –
Cc1ccc(CCNC(=O)Cn2c(-c3cccs3)cc3cc(F)ccc32)cc1 | inactive | –
CCCCNC(=O)CSc1nc2cc3c(cc2c(=O)n1CCCCCC(=O)NCc1ccc2c(c1)OCO2)OCO3 | inactive | –
Cc1ccc(CCNC(=O)c2ccc(CS(=O)(=O)Cc3cccc(C)c3)o2)cc1 | inactive | –
COc1ccc(-c2cc(NCc3ccc(F)cc3)n3cnnc3n2)cc1 | inactive | –
COc1ccc(N2CCN(C(=O)c3cn(C)c4ccc(S(=O)(=O)N5CCOCC5)cc4c3=O)CC2)cc1 | – | -18.7% [at 11.5 µM]
Cc1ccc(NC(=O)C(=O)NCC(c2cccnc2)N2CCOCC2)cc1 (configuration not stated) | inactive | –
CC(=O)N1CCCc2cc(S(=O)(=O)Nc3ccc(Cl)cc3F)ccc21 | inactive | –
CCC(=O)Nc1c(C(=O)N2CCN(c3ccc(F)cc3)CC2)oc2ccccc12 | inactive | –
COc1cccc(-c2n[nH]c3c2C(c2cccc(O)c2)N(C)C3=O)c1 (configuration not stated) | inactive | –
Cc1ccc2c(c1)N(C(=O)Nc1ccc(Br)cc1F)CCO2 | inactive | –
CCCNC(=O)c1ccc2c(c1)ncn2-c1ccc(C)cc1C | inactive | –
Cc1c(Cl)cccc1NC(=O)c1noc2c1CCCC2 | inactive | –
COc1ccc(CCNC(=O)c2ccc(CSCc3ccc(C)cc3)o2)cc1OC | 25.1 µM (active) | –
CC1CN(C(=O)N2CCC(C(=O)NCc3ccco3)CC2)c2cc(Cl)ccc2O1 (configuration not stated) | inactive | –
COc1ccc(NC(=O)c2ccco2)cc1NC(=O)COc1ccc(C)c(C)c1 | inactive | –

Source: PubChem BioAssay AID1508623 (National Center for Advancing Translational Sciences (NCATS), 2021)
